Among the test systems are DU-145 prostate; K-562 leukemia; MALME-3M melanoma; MDA-MB-231 breast; RXF 393 renal; SF-268 CNS; SF-295 CNS; SF-539 CNS; UACC-257 melanoma; M14 melanoma.
Holding throughout (experiment): NCI-60 one-dose screen, 48 h (100 = growth as untreated, 0 = no growth, -100 = all killed)
Common to all, as to conditions: 10 µM unless noted

We go through 10 compounds from PubChem BioAssay (NCI).

Molecules are shown by their SMILES. Where “and” joins values, the source holds several entries; their conditions need not be identical. Equal entries are not always repeated. Compounds without any hit were thinned out: in the full panel of roughly 83,000, 20% have a hit.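 The test compound was applied at a single concentration to cells in 96-well plates for 48 hours, and percent growth was recorded.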 Calls of active or inactive are those of the source. How the source made its calls: active means growth percent below 10; inactive means the rest.

Consider `O=C(c1cccc(Br)c1)N1CCN(c2ccnc3cc(Cl)ccc23)CC1`, for which the growth in the assay with DU-145 prostate is 93.3% (inactive); in the assay with K-562 leukemia, 68.1% (inactive); in the assay with MALME-3M melanoma, 94.3% (inactive); with MDA-MB-231 breast, 91.7% (inactive); with RXF 393 renal, 87% (inactive); in the assay on SF-268 CNS, 91.5% (inactive). Besides, the growth in the assay on SF-295 CNS is 87% (inactive); with SF-539 CNS, 96.9% (inactive); in the assay with UACC-257 melanoma, 85.8% (inactive); with M14 melanoma, 98.6% (inactive).
As for `C=C(c1ccc(C(=O)O)cc1)c1cc2c(cc1C)C(C)(C)CCC2(C)C`, the growth in the assay on DU-145 prostate was 94.4% (inactive) and 92.3% (inactive); with K-562 leukemia, 53.4% (inactive) and 58.5% (inactive); in the assay with MALME-3M melanoma, 64.9% (inactive); with MDA-MB-231 breast, 69.6% (inactive) and 68.2% (inactive); in the assay on RXF 393 renal, 94.9% (inactive) and 105% (inactive); in the assay on SF-268 CNS, 90.2% (inactive) and 75.4% (inactive). For the same compound, the growth with SF-295 CNS was 38.5% (inactive) and 48.8% (inactive); in the assay with SF-539 CNS, 82.1% (inactive) and 80.5% (inactive); with UACC-257 melanoma it was 94.9% (inactive) and 90.3% (inactive); with M14 melanoma, 87% (inactive) and 75.5% (inactive).
Consider `Cc1c(C(C)(C)O)cn2ncnc(Oc3ccc(NC(=O)Nc4ccc(Cl)c(C(F)(F)F)c4)cc3)c12`, for which the growth was 57.6% (inactive) in the assay on DU-145 prostate; 14.9% (inactive) with K-562 leukemia; 51.2% (inactive) in the assay with MALME-3M melanoma; 32.2% (inactive) in the assay on MDA-MB-231 breast; 39% (inactive) in the assay on RXF 393 renal; 45.3% (inactive) with SF-268 CNS. In addition, the growth in the assay on SF-295 CNS was 16% (inactive); with SF-539 CNS, 25.9% (inactive); in the assay with UACC-257 melanoma, 66.5% (inactive); in the assay on M14 melanoma it was 36.7% (inactive).
Take `CN1Cn2c(ccc2C(F)(F)F)C(=O)CS1(=O)=O`: the growth in the assay on DU-145 prostate is 114% (inactive); in the assay on K-562 leukemia, 110% (inactive); with MALME-3M melanoma it was 90.2% (inactive); in the assay with MDA-MB-231 breast, 106% (inactive); with RXF 393 renal, 135% (inactive); in the assay with SF-268 CNS, 108% (inactive). Moreover, the growth in the assay with SF-295 CNS was 103% (inactive); in the assay on SF-539 CNS, 94.3% (inactive); in the assay on UACC-257 melanoma, 102% (inactive); in the assay with M14 melanoma, 104% (inactive).
Regarding `COCCn1cc(-c2csc(-c3cn(C)c4ccc(F)cc34)n2)c2cccnc21`, the growth is 69.9% (inactive) in the assay with DU-145 prostate; 2.01% (active) in the assay on K-562 leukemia; 84.8% (inactive) in the assay with MALME-3M melanoma; 51.5% (inactive) in the assay with MDA-MB-231 breast; 72.3% (inactive) in the assay with RXF 393 renal; 77.2% (inactive) in the assay with SF-268 CNS. In addition, the growth with SF-295 CNS was 73.7% (inactive); in the assay with SF-539 CNS it was 78.1% (inactive); in the assay on UACC-257 melanoma, 83.8% (inactive); in the assay on M14 melanoma, 50.5% (inactive).
Take `N#CC1=C(N)Oc2c(sc3c(Br)cccc23)C1c1ccccn1` (stereo not given): the growth with DU-145 prostate is 51.2% (inactive); with K-562 leukemia, 15.2% (inactive); in the assay with MALME-3M melanoma, 45.4% (inactive); in the assay on MDA-MB-231 breast, 59.8% (inactive); in the assay with RXF 393 renal, 13.5% (inactive); in the assay with SF-268 CNS it was 41.5% (inactive). Further, the growth was 18% (inactive) with SF-295 CNS, 6.33% (active) in the assay on SF-539 CNS, 51.1% (inactive) with UACC-257 melanoma and 28.1% (inactive) in the assay on M14 melanoma.
`CCCNNC(=O)/C=C/c1ccc(CNCCc2c(C)[nH]c3ccccc23)cc1`: the growth was 24.4% [2.5 µM] (inactive) with DU-145 prostate; 10.7% [2.5 µM] (inactive) in the assay on K-562 leukemia; 20% [2.5 µM] (inactive) in the assay on MALME-3M melanoma; 35% [2.5 µM] (inactive) in the assay on MDA-MB-231 breast; -17.9% [2.5 µM] (active) in the assay with RXF 393 renal; 32.1% [2.5 µM] (inactive) in the assay with SF-268 CNS. The growth with SF-295 CNS is 18% [2.5 µM] (inactive); with SF-539 CNS, 31.1% [2.5 µM] (inactive); in the assay on UACC-257 melanoma, -9.62% [2.5 µM] (active); with M14 melanoma, 17.7% [2.5 µM] (inactive).
For `O=C1C(c2c[nH]c3ccccc23)=C(c2coc3cc(Br)ccc23)C(=O)N1O`, the growth is 107% (inactive) with DU-145 prostate; 93.8% (inactive) in the assay with K-562 leukemia; 107% (inactive) in the assay on MALME-3M melanoma; 85.9% (inactive) with MDA-MB-231 breast; 105% (inactive) in the assay with RXF 393 renal; 98.6% (inactive) in the assay with SF-268 CNS. The growth was 95.3% (inactive) in the assay with SF-295 CNS, 106% (inactive) in the assay on SF-539 CNS, 100% (inactive) in the assay with UACC-257 melanoma and 101% (inactive) with M14 melanoma.
Take `CN1CCN(CCCN2c3ccccc3Sc3ccc(Cl)cc32)CC1`: the growth in the assay with DU-145 prostate was 91% (inactive) and 104% (inactive); in the assay with K-562 leukemia, 42.3% (inactive) and 39.7% (inactive); with MALME-3M melanoma, 91.6% (inactive); in the assay on MDA-MB-231 breast, 70.7% (inactive) and 55.1% (inactive); with RXF 393 renal, 47% (inactive) and 63% (inactive); in the assay with SF-268 CNS it was 82.3% (inactive) and 88.2% (inactive). The growth was 85.7% (inactive) and 82.5% (inactive) with SF-295 CNS; 85.1% (inactive) in the assay on SF-539 CNS; -34.7% (active) and 53.2% (inactive) with UACC-257 melanoma; -53.2% (active) and 63.3% (inactive) in the assay on M14 melanoma.
`CCCCCCCCCCCCCCCC(=O)O[C@@H]1[C@@H](O)[C@@H](O)C([C@H](NC(=O)[C@@H]2C[C@@H](CCC)CN2C)[C@H](C)Cl)O[C@@H]1SC` (stereo not given in full): the growth in the assay on DU-145 prostate is 114% (inactive); in the assay on K-562 leukemia, 100% (inactive); with MALME-3M melanoma it was 87.1% (inactive); in the assay with MDA-MB-231 breast, 110% (inactive); in the assay with RXF 393 renal, 106% (inactive); with SF-268 CNS, 105% (inactive). The growth with SF-295 CNS is 104% (inactive); in the assay with SF-539 CNS, 92% (inactive); in the assay on UACC-257 melanoma, 105% (inactive); in the assay on M14 melanoma it was 98.9% (inactive).
